This passage reports viability results from PubChem BioAssay AID818 (SRMLSC, 2007).

The term viability denotes a read-out of living cells in per cent, often relative to untreated cells.

Hit rate of the full screen: of about 140,000 compounds, about 2,100 (1.5%) were called active. The list comes from a sample in which actives are over-represented; it also holds similar structures and randomly drawn compounds. A number with no mark means an inactive call.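 How the source made its calls: active means viability at or under a set limit, the compound median less 4 SD (cut at about 6% in these data); inactive means the rest.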

This test can be described thus: primary screen for suppressors of beta-catenin knockout HCT116 cell growth, colon tumor, human (AID 818).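 Further: 0% = Hyamine 1622 control at 20 µM and 100% = untreated cell control.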 Conditions: CellTiter-Glo, 60 h, at 10 µM, stronger effect = lower value. Background: In ATP-based viability assays light output follows the ATP content of the culture.
Consider `CCNc1nc(NC(C)C)nc(N2CC(=O)N(CC(=O)OCC)C2=N)n1`, for which the viability was 94.3%.
As for `CN1CCN(CCCNC(=O)c2cc3c(=O)oc4ccccc4c3s2)CC1`, the viability is 92%.
Consider `C/C(=N\NC(=O)Cc1ccc(Cl)cc1)c1ccccn1`, for which the viability is 4.96% (active).
The result for `C/C(CCC(=O)OC[C@H]1O[C@H](C#Cc2ccccc2)C=C[C@@H]1Oc1ccc(C)cc1)=N\OC[C@@H](O)[C@H]1O[C@@H]2OC(C)(C)O[C@@H]2[C@H]1O` reads 86.2%; that for `CC(=O)NC(C)c1nc2ccccc2n1Cc1ccccc1F` (stereo not drawn), 102%.
The figure for `COc1ccc(CN2CN(C(C)C)CSC2=S)cc1` is 5.75% (active).
With `O=C(CCC(=O)c1cccs1)NCc1ccccc1`, the viability was 88.8%.
As for `CSc1nc(N)c(C#N)c(-c2ccccc2Cl)c1C#N`, the viability was 89.2%.
`Cc1ccnc(NS(=O)(=O)c2ccc(NC(=O)c3ccc(S(=O)(=O)N4CCOCC4)cc3)cc2)n1`: the viability is 97%.
Regarding `COc1ccc(C2CC(c3ccccc3)=NN2C(=O)c2ccc(Cl)c([N+](=O)[O-])c2)cc1` (stereo not drawn), the viability was 10.9%.
On to `Cc1nc(-c2ccc(NC(=O)c3cccs3)cc2)cs1`, for which the viability was 67%.
Turning to `COc1ccc(NC(=O)/C(Cl)=C(/Cl)S(=O)Cc2ccc(C)cc2)cn1` (stereo not drawn), the viability is 0.98% (active).
On to `CCC1C(=O)c2ccccc2N(C)C1=O` (stereo not drawn), for which the viability is 88.1%.
The figure for `COc1ccc(NC(=S)NCc2cccs2)c(OC)c1` is 96%; for `Cc1ccc(C(=O)NC(=S)NCCN2CCOCC2)cc1` it is 101%.
Consider `Cc1nn(-c2ccccc2)c(-n2cccc2)c1C(=O)O`, for which the viability was 95.6%.
On to `COc1cc2c(cc1OC)C(C(C)C)=NC(C)(C)C2`, for which the viability is 95.1%.
With `CCCC(NS(=O)(=O)c1ccc(OC)cc1)C(=O)O` (stereo not drawn), the viability was 92.4%.
The figure for `CSCCC(NC(=O)COc1ccccc1)C(=O)Nc1ccc(C)cc1` (stereo not drawn) is 99.2%; for `CC(C[N+](C)(C)C)OC(N)=O` (stereo not drawn) it is 1.28% (active).
With `COCCCNC(=S)NC(=O)c1ccc([N+](=O)[O-])cc1`, the viability was 95.7%.
The figure for `COc1ccc(CC(=O)Nc2ccc(-c3nnc(-c4ccc(C)cc4)o3)cc2)cc1` is 5.04% (active).
With `Cc1ccc(NC(=O)COC(=O)CCc2nc3ccccc3n2-c2ccccc2)c(C)c1`, the viability is 79.9%.
Turning to `COc1ccc(/C=C(/NC(=O)c2ccc(C)cc2)c2nc3ccccc3[nH]2)cc1OC`, the viability is 87.3%.
The figure for `O=C(/C=C/c1ccccc1)c1ccoc1` is 10.1%.
The figure for `Cc1ccccc1OC/C(O)=C(\C#N)c1nc2ccccc2[nH]1` is 78.6%; for `COC(=O)CN1C(C)=Nc2ccc(Br)cc2C1c1ccccc1` (stereo not drawn) it is 0.76% (active).
Take `Cc1cc(NC(=O)/C=C/C(=O)N(c2ccccc2C)C(C(=O)NC2CCCC2)c2ccc(F)cc2)no1` (stereo not drawn): the viability is 5.76% (active).
Regarding `CN(C)c1ccc(/C=N/NC(=O)c2ccc(Cn3cc(Br)cn3)o2)cc1`, the viability is 103%.
As for `COc1ccc(Nc2cc(C)nc(-n3nc(C)cc3C)n2)cc1`, the viability is 15.2%.
The result for `CCCn1c(=O)c2c(C(F)(F)F)cc(-c3cccs3)nc2n(CCC)c1=O` reads 90%.
Turning to `NS(=O)(=O)c1ccc(N=Cc2ccc(Br)s2)cc1`, the viability is 101%.
The figure for `CN=C1S/C(=C\c2ccc(Sc3ccc(Cl)cc3)o2)C(=O)N1C` is 96.9%; for `Oc1c(CN2CCN(c3ccc(F)cc3)CC2)cc(Cl)c2cccnc12` it is 3.91% (active); for `NC1=NC(=O)S/C1=C\c1ccc(O)cc1` it is 78.6%.
In the case of `CCC1(C(=O)c2ccccc2)C(c2cccc([N+](=O)[O-])c2)C1(C(=O)OC)C(=O)OC` (stereo not drawn), the viability was 82.6%.
In the case of `O=C1c2ccccc2NC(c2ccc(-c3cccc(Cl)c3)o2)N1O` (stereo not drawn), the viability is 2.84% (active).
Take `S=C(Nc1cccc(Cl)c1)Nc1ccc2cn[nH]c2c1`: the viability is 77.5%.
For the molecule `Cc1cc(C)c2c3c(sc2n1)C(c1ccccc1)C(C#N)=C(N)O3` (stereo not drawn), the viability is 21.1%.
In the case of `CCOc1ccc(NC(=O)CN2CCN(CC(=O)Nc3ccc(OC)cc3)CC2)cc1`, the viability is 85.4%.
Consider `CCCC(NC(=O)c1ccco1)c1nc2ccccc2[nH]1` (stereo not drawn), for which the viability was 101%.
With `CCC(C(=O)OCCN(CC)CC)c1ccccc1` (stereo not drawn), the viability was 106%.
The figure for `CCSc1nc(C)nc2c1oc1ccccc12` is 95.4%; for `C=C1c2cc(CC)ccc2NC(=O)N1c1ccc(C)cc1` it is 98.3%.
For `CC(CC(=O)Nc1cc(C(F)(F)F)ccc1Cl)c1ccccc1` (stereo not drawn), the viability was 61.2%.
For the molecule `N#C/C(=C(/O)COC(=O)COc1ccc(Cl)cc1)c1nc2ccccc2[nH]1`, the viability was 5.63% (active).
The result for `CCOC(=O)NN1C(=O)c2ccccc2NC1c1cccc(O)c1` (stereo not drawn) reads 106%.
With `CCN1CCN(C(c2cccnc2)c2cc(Cl)c3cccnc3c2O)CC1` (stereo not drawn), the viability is 45.3%.
For the molecule `O=C(NN1C(=O)C2C3C=CC(C3)C2C1=O)c1ccco1` (stereo not drawn), the viability is 93.7%.
Turning to `NS(=O)(=O)c1ccc(NC(=O)COC(=O)C2(c3ccc(F)cc3)CCCC2)cc1`, the viability is 82.7%.
Turning to `S=C1SCN(CCN2CCOCC2)CN1Cc1ccccc1`, the viability is 20.5%.
In the case of `COC(=O)CN1C(=O)C(O)=C(C(C)=O)C1c1ccc([N+](=O)[O-])cc1` (stereo not drawn), the viability was 86.9%.
The figure for `CCOC(=O)c1cnc(-n2nc(C)cc2C)nc1NNc1cc(C)nc(-c2ccccc2)n1` is 3.41% (active).
For the molecule `CCOc1ccc(Br)cc1S(=O)(=O)Nc1cccc(S(=O)(=O)N(CC)CC)c1`, the viability is 96.4%.
Regarding `Cc1cc(N2CCOCC2)nc(-c2ccc(Br)cc2)n1`, the viability was 82.4%.
In the case of `COc1ccc(NS(=O)(=O)c2ccc(NC(=S)NC(=O)/C=C/c3ccc(C)cc3)cc2)nn1`, the viability is 84.3%.
The figure for `COc1cc2c(cc1O)[C@H](Cc1ccc(Oc3cc(C[C@@H]4NCCc5cc(OC)c(O)cc54)ccc3O)cc1)NCC2` is 55%; for `CCN1CCCC1CNc1ncnc2c1[nH]c1ccc(F)cc12` (stereo not drawn) it is 82.2%.
